Rows were chosen to be rich in hits. Some 4.6% of all compounds tested hit in one or more screens of this group.
D1 antag: blocks dopamine activation of the human D1 receptor; P21728; AID 504652; HEK293 TREx D1 cells, calcium flux, dopamine EC80; stronger effect = lower value; activity change, negative = inhibition, % at 10 µM; 3.2% of 360,000 active; in the data active means activity change below about -30%
Target sequence (P21728 whole entry, looked up): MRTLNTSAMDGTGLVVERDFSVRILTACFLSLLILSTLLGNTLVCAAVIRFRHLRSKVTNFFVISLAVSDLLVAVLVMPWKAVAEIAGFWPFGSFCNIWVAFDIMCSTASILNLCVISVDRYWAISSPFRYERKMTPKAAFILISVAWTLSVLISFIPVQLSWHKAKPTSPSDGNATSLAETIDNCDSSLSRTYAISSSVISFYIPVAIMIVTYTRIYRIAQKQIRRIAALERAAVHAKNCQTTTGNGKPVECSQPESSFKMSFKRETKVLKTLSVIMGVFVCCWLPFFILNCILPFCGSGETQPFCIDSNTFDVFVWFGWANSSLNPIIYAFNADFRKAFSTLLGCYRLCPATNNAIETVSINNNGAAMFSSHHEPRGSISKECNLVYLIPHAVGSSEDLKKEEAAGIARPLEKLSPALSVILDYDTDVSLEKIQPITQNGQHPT
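Cells carrying a force-coupled, tetracycline-inducible human D1 receptor report calcium flux. Each well gets a 10 s baseline, compound with 180 s monitoring, then an EC80 dopamine stimulus with a second 180 s kinetic read.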
D1 PAM: potentiators of human D1 dopamine receptor; HEK293 TREx D1 cells, calcium flux, dopamine EC20 potentiation; potentiation, % at 10 µM; 0.036% of 360,000 active; P21728; in the data active means potentiation above about 30%
TRHR ag: TRH receptor (human) agonism; P34981; TRHR cells, calcium flux fluo-8, FDSS agonist mode; activation, % at 2 µM; 0.18% of 360,000 active
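Steps: seed TRHR cells overnight; add fluo-8 no-wash Ca dye, RT 30 min–1.5 h; record 10 s baseline; pin-transfer compounds; monitor fluorescence 1 cycle/s for the agonist window. Calcium increases flag candidate agonists.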
D1 agonist: agonists of human D1 dopamine receptor; P21728; HEK293 T-REx D1 cells, calcium flux, agonist mode; activation, % at 2 µM; 1% of 360,000 active; AID 504660
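Agonism was scored from calcium flux recorded over 180 s (1 read/s) after pintool compound addition, following a 10-cycle baseline. Cells were inducible force-coupled HEK293 TREx D1, plated overnight at 30 C and loaded with no-wash calcium dye.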
TRHR enhancer: allosterically enhances the human TRH receptor. enhancement, % at 2 µM. 0.66% of 360,000 active. TRHR cells, fluo-8 calcium fluorescence, EC20 TRH enhancement. P34981. AID 493056; in the data active means enhancement above about 30%
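Enhancer read-out: after compound pinning and an initial kinetic agonist-mode read, an EC20 of TRH (10 nM final) was injected and fluo-8 calcium signal (Ex 480/Em 530) followed at 1 s/cycle for 100 cycles in TRHR-expressing cells.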
Numbers stand for hits. Unless noted, no stated cut-off is given here; in the data, active means activation above about 30%; inactive means the rest.

Results for Cc1ccc(NS(=O)(=O)c2ccc(C(=O)N3CCCCCC3)cc2)cc1 ?
D1 antag: inactive; D1 PAM: inactive; TRHR ag: inactive; D1 agonist: 31; TRHR enhancer: inactive

What do the screens show for `CN1CCN(Cc2c(O)ccc3cc(-c4ccccn4)c(=O)oc23)CC1`?
D1 antag: -31; D1 PAM: inactive; TRHR ag: inactive; D1 agonist: 44; TRHR enhancer: inactive

What do the screens show for `CCc1ccc(NC(=O)Cn2cnc3nc4c(cc3c2=O)CCCC4)cc1`?
D1 antag: -32; D1 PAM: inactive; TRHR ag: inactive; D1 agonist: inactive; TRHR enhancer: inactive

How did O=C(NCCN1CCN(c2cccc(Cl)c2)CC1)Nc1ccccc1 do in these assays?
D1 antag: inactive; D1 PAM: inactive; TRHR ag: inactive; D1 agonist: inactive; TRHR enhancer: inactive

How did C/C(=N/n1cnnc1)c1cccnc1 do in these assays?
D1 antag: inactive; D1 PAM: inactive; TRHR ag: inactive; D1 agonist: inactive; TRHR enhancer: inactive

How did O=S(=O)(Nc1nc2ccccc2nc1Nc1ccc(N2CCOCC2)cc1)c1cc(Cl)ccc1Cl do in these assays?
D1 antag: -50; D1 PAM: inactive; TRHR ag: inactive; D1 agonist: inactive; TRHR enhancer: inactive

How did CCCCOc1ccc(NC(=O)Cn2nnnc2-c2ccccc2F)cc1 do in these assays?
D1 antag: inactive; D1 PAM: inactive; TRHR ag: inactive; D1 agonist: inactive; TRHR enhancer: inactive

What do the screens show for `COc1ccc(NC(=O)CSC2=NCCN2)cc1`?
D1 antag: -30.3; D1 PAM: inactive; TRHR ag: inactive; D1 agonist: inactive; TRHR enhancer: inactive

Results for Cc1nn(-c2ccccn2)c2c1C(c1ccsc1)C1=C(CCCC1=O)N2 (stereo unspecified) ?
D1 antag: -86.1; D1 PAM: inactive; TRHR ag: inactive; D1 agonist: inactive; TRHR enhancer: inactive

What do the screens show for `O=C(C[n+]1cccc(CNC(=O)c2ccc(OC(F)F)cc2)c1)Nc1cc(C(F)(F)F)ccc1Cl`?
D1 antag: inactive; D1 PAM: inactive; TRHR ag: inactive; D1 agonist: inactive; TRHR enhancer: inactive

What do the screens show for `CN(C)S(=O)(=O)c1cccc(NC(=O)COC(=O)CCOc2ccccc2)c1`?
D1 antag: inactive; D1 PAM: inactive; TRHR ag: inactive; D1 agonist: inactive; TRHR enhancer: 33

How did CCOC(=O)c1cnc(-n2nc(C)cc2C)nc1Nc1ccc2c(c1)OCO2 do in these assays?
D1 antag: inactive; D1 PAM: inactive; TRHR ag: inactive; D1 agonist: inactive; TRHR enhancer: 33

What do the screens show for `C/C(=N\Nc1ccccc1[N+](=O)[O-])c1ccc(N2CCOCC2)cc1`?
D1 antag: inactive; D1 PAM: inactive; TRHR ag: inactive; D1 agonist: inactive; TRHR enhancer: inactive

Results for CCCC(CCC(=O)Nc1cc([N+](=O)[O-])ccc1O)C(=O)O (stereo unspecified) ?
D1 antag: inactive; D1 PAM: inactive; TRHR ag: inactive; D1 agonist: inactive; TRHR enhancer: inactive

Results for Cc1ccc(NC(=O)c2ccccc2-c2ccccc2C(=O)O)cc1 ?
D1 antag: inactive; D1 PAM: inactive; TRHR ag: inactive; D1 agonist: inactive; TRHR enhancer: inactive

Results for COc1ccc(N2CCN(C(=O)c3cn(CC4CCCCC4)nn3)CC2)cc1 ?
D1 antag: -34; D1 PAM: inactive; TRHR ag: inactive; D1 agonist: inactive; TRHR enhancer: inactive

Results for N#Cc1sc2nc(-c3cccs3)cc(-c3ccc(Cl)cc3)c2c1N ?
D1 antag: -31.8; D1 PAM: inactive; TRHR ag: inactive; D1 agonist: inactive; TRHR enhancer: inactive

What do the screens show for `CCOc1ccccc1-n1nnnc1SCc1nc2ccccc2s1`?
D1 antag: -31; D1 PAM: inactive; TRHR ag: inactive; D1 agonist: inactive; TRHR enhancer: inactive

Results for CCOc1ccc(C(=O)NCC(=O)OCC(=O)Nc2nnc(-c3ccccc3)o2)cc1 ?
D1 antag: inactive; TRHR ag: inactive; D1 agonist: inactive; TRHR enhancer: inactive

What do the screens show for `CC(=O)N1CCc2nc3sc(C(=O)c4ccc(F)cc4)c(N)c3c(C(F)(F)F)c2C1`?
D1 antag: inactive; D1 PAM: inactive; TRHR ag: 37; D1 agonist: 61; TRHR enhancer: inactive

Results for CC(C)CC(NS(=O)(=O)c1ccc2c(c1)oc(=O)n2C)C(=O)NCCc1ccc(Cl)cc1 (stereo unspecified) ?
D1 antag: inactive; D1 PAM: inactive; TRHR ag: inactive; D1 agonist: inactive; TRHR enhancer: inactive

What do the screens show for `CCc1ccc2occ(CC(=O)NCc3ccccc3)c2c1`?
D1 antag: inactive; D1 PAM: inactive; TRHR ag: inactive; D1 agonist: 49; TRHR enhancer: inactive

What do the screens show for `CCC(NC(=O)c1cc(COc2ccc(OC)cc2Cl)on1)c1ccncc1` (stereo unspecified)?
D1 antag: inactive; D1 PAM: inactive; TRHR ag: inactive; D1 agonist: inactive; TRHR enhancer: inactive

Results for COc1ccc(N2CCN(C(c3cc(OC)ccc3OC)c3nnnn3Cc3ccco3)CC2)cc1 (stereo unspecified) ?
D1 antag: inactive; D1 PAM: inactive; TRHR ag: inactive; D1 agonist: inactive; TRHR enhancer: 39

What do the screens show for `COc1cccc2cc(-c3nc(Nc4cccc(C)c4)sc3C)c(=O)oc12`?
D1 antag: inactive; D1 PAM: inactive; TRHR ag: inactive; D1 agonist: inactive; TRHR enhancer: inactive

What do the screens show for `CCOC(=O)/C(C#N)=C/c1cn(CCOc2ccccc2)c2ccccc12`?
D1 antag: inactive; D1 PAM: inactive; TRHR ag: inactive; D1 agonist: inactive; TRHR enhancer: inactive

How did CCOC(=O)c1cn[nH]c1N do in these assays?
D1 antag: inactive; D1 PAM: inactive; TRHR ag: inactive; D1 agonist: inactive; TRHR enhancer: inactive

How did CN(CC(=O)Nc1c(Cl)cccc1Cl)C(=O)CNC(=O)c1ccc2ccccc2c1 do in these assays?
D1 antag: inactive; D1 PAM: inactive; TRHR ag: inactive; D1 agonist: inactive; TRHR enhancer: inactive

What do the screens show for `O=C(c1ccccc1)c1ccc(OCC(O)CNCc2ccc(Cl)cc2)cc1` (stereo unspecified)?
D1 antag: inactive; D1 PAM: inactive; TRHR ag: inactive; D1 agonist: 74.9; TRHR enhancer: inactive

What do the screens show for `Cc1ccc(S(=O)(=O)Nc2ccccc2-c2ccccc2NS(=O)(=O)c2ccc(C)cc2)cc1`?
D1 antag: inactive; D1 PAM: inactive; TRHR ag: inactive; D1 agonist: inactive; TRHR enhancer: inactive

How did CC(C)CC(=O)Nc1c2c(nn1-c1cccc(Cl)c1)CS(=O)C2 (stereo unspecified) do in these assays?
D1 antag: -33; D1 PAM: inactive; TRHR ag: inactive; D1 agonist: inactive; TRHR enhancer: inactive

Screening data as filed in PubChem.
